Results reported in PubChem BioAssay (NCATS).
Results filed as inconclusive are left out. Entries that show only a call come without a potency. Activity calls are given as the source filed them. Unless noted, calls follow the shape of the dose curve; as a rule, active = well fitted inhibition curve with a large enough effect; inconclusive = small, poorly fitted or top-dose-only effect; inactive = flat fitted curve, though single readings scatter.

How the values were obtained:
[1] = AP1 Signaling Pathway (AID 357; active = well fitted curve in either direction with a large enough effect, not every such curve was filed as active)
Method in brief: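 ME-180 cells with beta-lactamase reporter under AP-1 response element, stimulated with EC50 EGF; compounds tested in titration series, 5 h at 37 °C. CCF4 substrate added 2.5 h at room temperature; 460/530 nm emission ratio gave %activity and AC50.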

[2] = target: Cytochrome P450 1A2 (Homo sapiens) (UniProt P05177); assay: p450-cyp1a2 (AID 410; calls by dose curve)
Chain of Cytochrome P450 1A2 (Homo sapiens) (P05177 whole entry, looked up): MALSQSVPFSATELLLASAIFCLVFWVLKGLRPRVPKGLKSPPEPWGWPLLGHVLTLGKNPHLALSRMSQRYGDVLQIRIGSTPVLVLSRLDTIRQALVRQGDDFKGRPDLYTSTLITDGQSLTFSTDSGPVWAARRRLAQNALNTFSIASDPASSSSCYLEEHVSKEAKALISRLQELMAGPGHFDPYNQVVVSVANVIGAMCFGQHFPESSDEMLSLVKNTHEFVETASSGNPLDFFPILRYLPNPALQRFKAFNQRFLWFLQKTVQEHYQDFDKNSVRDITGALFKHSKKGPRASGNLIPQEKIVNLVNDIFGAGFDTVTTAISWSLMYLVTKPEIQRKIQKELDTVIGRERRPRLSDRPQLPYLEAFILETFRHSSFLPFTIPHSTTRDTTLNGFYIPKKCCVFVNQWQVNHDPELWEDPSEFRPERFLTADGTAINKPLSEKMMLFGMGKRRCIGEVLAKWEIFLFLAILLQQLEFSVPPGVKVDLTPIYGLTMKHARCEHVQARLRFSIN
Method in brief: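 O-Demethylation of luciferin 6' methyl ether by human CYP1A2 is monitored as luciferase luminescence. Substrate sits at Km (100uM); enzyme is 20nM. Values are scaled to 57 uM furafylline as maximal inhibition.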

[3] = NFAT Signaling Pathway (AID 444; active = well fitted curve in either direction with a large enough effect, not every such curve was filed as active;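 also: carbachol stimulus at about its EC50 of 1 µM final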); details: Jurkat NFAT-bla M1, carbachol, beta-lactamase ratio, 5 h; at 17.2 µM (top of the series) unless noted
Method in brief: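 Read-out: CCF4 FRET ratio (460 nm/530 nm) after 1 h RT dye loading, used for %activity and AC50 from titration series. Cells: Jurkat NFAT-β-lactamase/M1 line, treated with compound plus 1 uM carbachol for 5 h, 37 °C.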

[4] = Stat Signaling Pathway (AID 446; active = well fitted curve in either direction with a large enough effect, not every such curve was filed as active;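 also: ME-180 cervical cancer cells given 40 pM IL-6 alongside compound; SIE-controlled beta-lactamase reporter measured as 460/530 nm FRET emission ratio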)
Method in brief: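 Emission at 460 and 530 nm (excitation 405 nm) reports SIE-controlled beta-lactamase in ME-180 cells. Cells received compound with 40 pM IL-6 for 5 hrs at 37 C; data scaled between 300 pM IL-6 and 125 nM JAK-inhibitor controls.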

[5] = target: Glucocorticoid receptor (Homo sapiens) (UniProt P04150); assay: GR-GFP Redistribution (AID 450;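 active = compounds whose dose series gives a full or clear partial fitted curve of increased nuclear translocation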; also: potency is read from the fitted curve at half-maximal effect); details: U2OS GR-GFP nuclear translocation, laser cytometry, 2 h
Chain of Glucocorticoid receptor (Homo sapiens) (P04150 whole entry, looked up, the tested form may be a part): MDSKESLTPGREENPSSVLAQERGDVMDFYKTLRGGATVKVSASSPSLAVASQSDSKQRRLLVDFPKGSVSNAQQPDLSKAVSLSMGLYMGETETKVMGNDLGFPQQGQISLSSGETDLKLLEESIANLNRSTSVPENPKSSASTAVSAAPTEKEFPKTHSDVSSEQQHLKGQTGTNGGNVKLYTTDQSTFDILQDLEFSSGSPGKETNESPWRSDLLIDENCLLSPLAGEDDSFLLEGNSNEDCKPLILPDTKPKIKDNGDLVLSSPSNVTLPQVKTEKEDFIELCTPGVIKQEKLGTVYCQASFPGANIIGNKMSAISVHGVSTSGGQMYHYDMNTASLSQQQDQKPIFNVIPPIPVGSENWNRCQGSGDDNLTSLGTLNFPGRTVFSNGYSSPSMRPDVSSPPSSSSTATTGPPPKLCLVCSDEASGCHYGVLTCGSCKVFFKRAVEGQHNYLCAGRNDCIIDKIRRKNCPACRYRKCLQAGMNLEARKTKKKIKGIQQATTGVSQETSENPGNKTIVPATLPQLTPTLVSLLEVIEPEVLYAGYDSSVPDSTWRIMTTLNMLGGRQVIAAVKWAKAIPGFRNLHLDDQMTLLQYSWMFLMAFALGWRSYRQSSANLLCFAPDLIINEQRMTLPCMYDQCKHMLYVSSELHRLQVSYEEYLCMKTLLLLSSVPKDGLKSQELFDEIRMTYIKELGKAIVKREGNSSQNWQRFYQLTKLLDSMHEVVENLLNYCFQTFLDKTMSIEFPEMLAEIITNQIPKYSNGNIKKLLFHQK

[6] = target: Glucocorticoid receptor (Homo sapiens) (UniProt P04150); assay: GR-EFC Redistribution (AID 451; calls by dose curve; also: potency is read from the fitted curve at half-maximal effect); details: CHO-K1 GR-EFC translocation, beta-gal luminescence, 2 h
Method in brief: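 Translocation of GR-ED fusion to nuclear EA restores b-gal, read by luminescence after 1 h room-temperature detection. Engineered CHO-K1 biosensor cells, 1,000/well, exposed 2 h at 37 C to titrations up to 46 uM final.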

[7] = target: Mitogen-activated protein kinase 10 (Mus musculus) (UniProt Q61831); assay: JNK3 AlphaScreen Assay (AID 530; active = well fitted curve in either direction with a large enough effect, not every such curve was filed as active;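 also: kinase came from lysate of stimulated human HepG2 cells; signal reports phosphorylation of biotinylated GST-cJun 1-79 at Ser73 with 10 µM ATP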)
Method in brief: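 qHTS titrations with 15 min compound pre-incubation before adding ATP (10 uM final). Read-out: AlphaScreen of Ser73-phosphorylated biotin-GST-cJun using HepG2 lysate JNK3 activated by IL-1β and TNFα.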

[8] = target: 3',5'-cyclic-AMP phosphodiesterase 4B (Homo sapiens) (UniProt Q07343); assay: qHTS Assay for Inhibitors of PDE-IV (AID 607; active = well fitted activation curve with a large enough effect in the main read-out, with a control signal flat, not every such curve was filed as active)
Chain of 3',5'-cyclic-AMP phosphodiesterase 4B (Homo sapiens) (Q07343 whole entry, looked up): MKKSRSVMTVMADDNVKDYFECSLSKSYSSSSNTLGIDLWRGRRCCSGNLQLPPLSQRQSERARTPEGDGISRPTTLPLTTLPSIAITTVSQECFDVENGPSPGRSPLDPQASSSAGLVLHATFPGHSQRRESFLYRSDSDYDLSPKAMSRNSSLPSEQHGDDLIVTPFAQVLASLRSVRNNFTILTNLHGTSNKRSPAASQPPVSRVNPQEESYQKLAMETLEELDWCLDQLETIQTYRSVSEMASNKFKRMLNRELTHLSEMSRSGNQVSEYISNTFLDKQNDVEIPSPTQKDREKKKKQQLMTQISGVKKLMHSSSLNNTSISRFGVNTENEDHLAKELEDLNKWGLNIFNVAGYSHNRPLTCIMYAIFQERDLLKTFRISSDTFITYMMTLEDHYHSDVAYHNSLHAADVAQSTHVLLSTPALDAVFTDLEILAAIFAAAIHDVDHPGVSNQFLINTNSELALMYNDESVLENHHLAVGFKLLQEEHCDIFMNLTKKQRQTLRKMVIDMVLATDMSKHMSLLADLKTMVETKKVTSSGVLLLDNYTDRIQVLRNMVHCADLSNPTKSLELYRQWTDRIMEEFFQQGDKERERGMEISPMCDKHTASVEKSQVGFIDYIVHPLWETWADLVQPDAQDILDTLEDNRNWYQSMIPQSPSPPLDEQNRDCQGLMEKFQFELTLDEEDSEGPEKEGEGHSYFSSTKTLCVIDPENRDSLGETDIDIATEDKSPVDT
Method in brief: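 The readout is membrane depolarisation from a cAMP-sensing CNG channel, detected with a potential dye at ex 535/em 590. Cells were HEK293-derived (endogenous PDE-IV) at 1000 cells/well, titrated up to 22.9 uM final.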

[9] = qHTS Assay for Lipid Storage Modulators (AID 1519; calls by dose curve); details: Drosophila S3 cells, BODIPY lipid droplet/cell ratio, laser cytometry, cells loaded with oleic acid; for activity change, negative = inhibition: at 25.7 µM (top of the series)
Method in brief: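 Cells seeded at 5,000 per well were treated with compounds over a concentration series and loaded with oleic acid (400 uM, as added). Lipid droplet fluorescence (488 nm excitation, 500-530 nm channel) was read by laser-scanning cytometry and normalized to 20 uM Triacsin C.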

[10] = target: Luciferin 4-monooxygenase (Photinus pyralis) (UniProt P08659); assay: Biochemical firefly luciferase enzyme assay for NPC (AID 624030);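 also: purified P. pyralis luciferase at 10 nM with luciferin and ATP substrate; nearly all actives have a fitted effect of over 70% in size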
Chain of Luciferin 4-monooxygenase (Photinus pyralis) (P08659 whole entry, looked up): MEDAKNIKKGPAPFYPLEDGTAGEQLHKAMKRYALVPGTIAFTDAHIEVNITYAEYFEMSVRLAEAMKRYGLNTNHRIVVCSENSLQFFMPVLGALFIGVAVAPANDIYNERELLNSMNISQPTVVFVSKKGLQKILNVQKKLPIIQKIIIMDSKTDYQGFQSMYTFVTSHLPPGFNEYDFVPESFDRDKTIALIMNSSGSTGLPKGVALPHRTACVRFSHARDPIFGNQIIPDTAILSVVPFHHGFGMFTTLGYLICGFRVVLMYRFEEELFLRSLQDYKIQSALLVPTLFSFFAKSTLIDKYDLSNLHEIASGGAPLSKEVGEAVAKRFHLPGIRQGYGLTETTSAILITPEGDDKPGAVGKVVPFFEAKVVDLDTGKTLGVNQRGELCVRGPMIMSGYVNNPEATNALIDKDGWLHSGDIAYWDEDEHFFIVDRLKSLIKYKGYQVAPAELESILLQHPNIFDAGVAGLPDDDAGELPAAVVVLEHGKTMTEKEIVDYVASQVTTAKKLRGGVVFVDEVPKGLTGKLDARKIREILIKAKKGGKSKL
Method in brief: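 Direct inhibition of firefly luciferase enzyme (10 nM final, 50 mM Tris Acetate) assessed by luminescence within 5 minutes. Percent activity scaled between DMSO and PTC124 positive control, with concentration-effect curves classified by fit quality and response.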

[11] = test system: CP256; assay: qHTS profiling for inhibitors of Plasmodium falciparum proliferation (AID 504749); also: nearly all actives have a fitted effect of over 60% in size; also: potency is read from the fitted curve at half-maximal effect; details: P. falciparum in erythrocytes, SYBR Green DNA, 72 h; series mostly up to 12.8 µM
Method in brief: (§1)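 SYBR Green fluorescence of parasite DNA, read after lysis and overnight dark incubation, measured growth over 72 h in erythrocyte culture at 0.3% parasitemia and 2.5% hematocrit. Data normalised to DMSO and 0.29 uM artemisinin, with plate-drift correction.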

[12] = test system: FAB9; assay: as above; details: P. falciparum in erythrocytes, SYBR Green DNA, 72 h; series mostly up to 12.8 µM
Method in brief: as §1

[13] = test system: JCK; assay: as above; details: P. falciparum in erythrocytes, SYBR Green DNA, 72 h; series mostly up to 12.8 µM
Method in brief: as §1

[14] = test system: SC27B; assay: as above; details: P. falciparum in erythrocytes, SYBR Green DNA, 72 h; series mostly up to 12.8 µM
Method in brief: as §1

[15] = target: Ubiquitin carboxyl-terminal hydrolase 1 (Homo sapiens) (UniProt O94782); assay: Inhibitors of USP1/UAF1: Pilot qHTS (AID 504865);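 also: rhodamine fluorescence freed from ubiquitin-rhodamine substrate followed over time; top concentration of the series differs between compounds; nearly all actives have a fitted effect of over 35% in size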
Chain of Ubiquitin carboxyl-terminal hydrolase 1 (Homo sapiens) (O94782 whole entry, looked up): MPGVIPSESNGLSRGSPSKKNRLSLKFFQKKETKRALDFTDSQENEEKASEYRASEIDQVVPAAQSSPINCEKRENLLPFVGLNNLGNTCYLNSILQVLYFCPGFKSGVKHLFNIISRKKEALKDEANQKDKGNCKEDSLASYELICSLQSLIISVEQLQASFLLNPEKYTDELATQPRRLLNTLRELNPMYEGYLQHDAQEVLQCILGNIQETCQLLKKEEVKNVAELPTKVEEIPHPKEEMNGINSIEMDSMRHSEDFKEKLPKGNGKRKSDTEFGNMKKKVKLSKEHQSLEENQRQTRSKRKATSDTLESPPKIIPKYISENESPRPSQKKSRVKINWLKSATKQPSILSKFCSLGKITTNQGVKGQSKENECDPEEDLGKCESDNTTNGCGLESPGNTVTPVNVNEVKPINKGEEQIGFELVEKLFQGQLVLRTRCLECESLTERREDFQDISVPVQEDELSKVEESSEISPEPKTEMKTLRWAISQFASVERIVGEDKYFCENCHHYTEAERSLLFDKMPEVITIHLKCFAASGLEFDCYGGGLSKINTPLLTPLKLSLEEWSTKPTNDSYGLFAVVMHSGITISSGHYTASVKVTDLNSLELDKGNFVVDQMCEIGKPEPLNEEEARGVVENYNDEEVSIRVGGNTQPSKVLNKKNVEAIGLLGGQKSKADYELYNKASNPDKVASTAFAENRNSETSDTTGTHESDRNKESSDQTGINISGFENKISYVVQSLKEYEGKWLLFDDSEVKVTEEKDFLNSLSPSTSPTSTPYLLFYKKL
Method in brief: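 1nM USP1/UAF1 + cpd, 15 min RT; start w/ Ub-Rho 150nM final; kinetic FL 480/540 nm, 6 reads q60 s. Buffer 50mM HEPES pH 7.8, 0.5mM EDTA, 1mM TCEP, 0.01% Tween-20, 0.1 mg/ml BSA.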

[16] = qHTS profiling for inhibitors of Plasmodium falciparum proliferation (AID 504749); also: nearly all actives have a fitted effect of over 60% in size; also: potency is read from the fitted curve at half-maximal effect; details: P. falciparum in erythrocytes, SYBR Green DNA, 72 h
Method in brief: as §1

[17] = test system: C2A; assay: as above; details: P. falciparum in erythrocytes, SYBR Green DNA, 72 h; series mostly up to 12.8 µM
Method in brief: as §1

[18] = test system: CP217; assay: as above; details: P. falciparum in erythrocytes, SYBR Green DNA, 72 h; series mostly up to 12.8 µM
Method in brief: as §1

[19] = test system: CP238; assay: as above; details: P. falciparum in erythrocytes, SYBR Green DNA, 72 h; series mostly up to 12.8 µM
Method in brief: as §1

[20] = test system: CP250; assay: as above; details: P. falciparum in erythrocytes, SYBR Green DNA, 72 h; series mostly up to 12.8 µM
Method in brief: as §1

[21] = measured here: cell count channel max response
[22] = measured here: lipid channel max response
[23] = at 12.8 µM (top of the series), parasite line A
[24] = at 12.8 µM (top of the series), parasite line B

CO[C@H]1[C@H](O[C@H]2O[C@@H](C)[C@@H](O[C@@H]3C[C@](C)(O)[C@H](OC(=O)CC(C)C)[C@H](C)O3)[C@@H](N(C)C)[C@@H]2O)[C@@H](CC=O)C[C@@H](C)[C@@H](O)/C=C\C=C/C[C@@H](C)OC(=O)C[C@H]1OC(C)=O
outcome [1]: inactive | Potency [2]: inactive | activity change, negative = inhibition [3]: -0.256% (inactive) | outcome [4]: inactive | Potency [5]: > 20.6 µM (inactive) | Potency [6]: > 20.6 µM (inactive) | Potency [7]: inactive | outcome [8]: inactive | activity change, negative = inhibition [9]: -3.13% (inactive) | max response [9, 21]: -10.5% | max response [9, 22]: -14% | Potency [10]: inactive | Potency [11]: 2 µM (active) | Potency [12]: inactive | Potency [13]: inactive | Potency [14]: inactive

CN1C(=O)C[C@H](c2ccccc2)C1=O
outcome [1]: inactive | Potency [2]: inactive | activity change, negative = inhibition [3]: 35.9% (inactive) | outcome [4]: inactive | Potency [5]: > 20.6 µM (inactive) | Potency [6]: > 20.6 µM (inactive) | Potency [7]: inactive | outcome [8]: inactive | activity change, negative = inhibition [9]: 0.325% (inactive) | max response [9, 21]: -28% | max response [9, 22]: -25.7% | Potency [15]: inactive | Potency [10]: inactive | activity, negative = inhibition ([16]; at 28.7 µM (top of the series), parasite line B): -2.97% (inactive) | Potency [17]: inactive | Potency [18]: inactive | Potency [19]: inactive | Potency [20]: inactive | Potency [11]: inactive | Potency [12]: inactive | Potency [13]: inactive | Potency [14]: inactive

CC(=O)OCC(=O)[C@@]1(O)CC[C@@H]2[C@H]3CCC4=CC(=O)C=C[C@]4(C)[C@]3(F)[C@@H](O)C[C@@]21C
outcome [1]: inactive | Potency [2]: inactive | activity change, negative = inhibition [3]: -2.98% (inactive) | outcome [4]: inactive | Potency [5]: 0.00326 µM (active) | Potency [6]: 0.035 µM (active) | Potency [7]: inactive | outcome [8]: inactive | activity change, negative = inhibition [9]: 0.563% (inactive) | max response [9, 21]: 15.5% | max response [9, 22]: -0.686% | Potency [15]: inactive | Potency [10]: inactive | activity, negative = inhibition [16, 23]: -3.89% (inactive) | activity, negative = inhibition [16, 24]: 16% (inactive) | Potency [17]: inactive | Potency [18]: inactive | Potency [19]: inactive | Potency [20]: inactive | Potency [11]: inactive | Potency [12]: inactive | Potency [13]: inactive | Potency [14]: inactive

C[N+]12CCC(CC1)[C@@H](OC(=O)C(O)(c1ccccc1)c1ccccc1)C2
outcome [1]: inactive | Potency [2]: inactive | activity change, negative = inhibition [3]: -57.3% (active) | outcome [4]: inactive | Potency [5]: > 20.6 µM (inactive) | Potency [6]: > 20.6 µM (inactive) | Potency [7]: inactive | outcome [8]: inactive | activity change, negative = inhibition [9]: -3.29% (inactive) | max response [9, 21]: -12.1% | max response [9, 22]: -15% | Potency [10]: inactive | activity, negative = inhibition [16, 23]: 11.6% (inactive) | activity, negative = inhibition [16, 24]: 16% (inactive) | Potency [17]: inactive | Potency [18]: inactive | Potency [19]: inactive | Potency [20]: inactive | Potency [11]: inactive | Potency [12]: inactive | Potency [13]: inactive | Potency [14]: inactive
